The values that follow come from PubChem BioAssay (EPA / NIEHS).

Test [1] can be described thus: ATG_E_Box_CIS: Attagene CIS-FACTORIAL HepG2 Assay for human Enhancer Box (E-box) (AID 2282936). The note with it: HepG2 E-box cis-reporter transcription, actives raise or lower the signal. Put shortly:
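Transiently transfected HepG2, endogenous TF-driven reporters, 24 h dosing. Readout: RT-PCR plus capillary electrophoresis of fluorescent reporter fragments. Gain or loss of signal fitted bidirectionally against DMSO baseline.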

The nature of test [2]: ATG_M_61_CIS: Attagene CIS-FACTORIAL HepG2 Assay for M61 Transcription Factor (Internal Marker) (AID 2282937). Conditions: HepG2 Attagene CIS-FACTORIAL M61 internal marker reporter; actives raise or lower the signal. Put shortly: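 Transfect HepG2 with MRTUs; dose 24 h; isolate RNA; reverse-transcribe with DNase I treatment; PCR-amplify, FAM-label and cut with HpaI for 2 h at 37 C; resolve by CE. Bidirectional fitting against DMSO.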

Test [3] in a line: ATG_EGR_CIS: Attagene CIS-FACTORIAL HepG2 Assay for human Early Growth Response 1 (EGR1) (AID 2282938). Conditions: HepG2 Attagene CIS-FACTORIAL EGR reporter mRNA; actives raise or lower the signal. Put shortly: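 After a 24 h treatment of transiently transfected HepG2 cells, total RNA was reverse-transcribed and reporter sequences PCR-amplified, labelled and run on capillary electrophoresis. Reporters sit under cis-regulatory promoters sensing endogenous factors.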

Test [4] in a line: ATG_M_19_CIS: Attagene CIS-FACTORIAL HepG2 Assay for M19 Transcription Factor (Internal Marker) (AID 2282939). The note with it: HepG2 Attagene CIS-FACTORIAL M19 internal marker reporter; actives raise or lower the signal. Put shortly:
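Transfect HepG2 with MRTU reporter library → dose chemical, 24 h → isolate total RNA, reverse-transcribe with oligo(dT) → PCR, 6-FAM label, HpaI cut (2 h, 37 C) → capillary electrophoresis. Bidirectional fit vs DMSO.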

The nature of test [5]: ATG_Ets_CIS: Attagene CIS-FACTORIAL HepG2 Assay for human Erythroblast Transformation Specific (ETS) (AID 2282941). The note with it: HepG2 ETS cis-reporter transcription, actives raise or lower the signal. Put shortly: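 Cis-regulated reporter mRNA induction in HepG2 (transient transfection), 24 h exposure, RT-PCR plus capillary electrophoresis detection; DMSO serves as negative control and baseline.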

For test [6], the target named is Hepatocyte nuclear factor 3-beta (Homo sapiens) (UniProt Q9Y261). The test can be described thus: ATG_FoxA2_CIS: Attagene CIS-FACTORIAL HepG2 Assay for human Forkhead box A2 (FOXA2) (AID 2282942). Conditions: HepG2 cis-reporter transcription factor activity, 24 h; actives raise or lower the signal. Put shortly: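 24 h dosing of HepG2 bearing cis-reporter constructs; mRNA readout by RT-PCR/CE fluorescence; bidirectional fit, DMSO baseline.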
Chain of Hepatocyte nuclear factor 3-beta (Homo sapiens) (Q9Y261 whole entry, looked up): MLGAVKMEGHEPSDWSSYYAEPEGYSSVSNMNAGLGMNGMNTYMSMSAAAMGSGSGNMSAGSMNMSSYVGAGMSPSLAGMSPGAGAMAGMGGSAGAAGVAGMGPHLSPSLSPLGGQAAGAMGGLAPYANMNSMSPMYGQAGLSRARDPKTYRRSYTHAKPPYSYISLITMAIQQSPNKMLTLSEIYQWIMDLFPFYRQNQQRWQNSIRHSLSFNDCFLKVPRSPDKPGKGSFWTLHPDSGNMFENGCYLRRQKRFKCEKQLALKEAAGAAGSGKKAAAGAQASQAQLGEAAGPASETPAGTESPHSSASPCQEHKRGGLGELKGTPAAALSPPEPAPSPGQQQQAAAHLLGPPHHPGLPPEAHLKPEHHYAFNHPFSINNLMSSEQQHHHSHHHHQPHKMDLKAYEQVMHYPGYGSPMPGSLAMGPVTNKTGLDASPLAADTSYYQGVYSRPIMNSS

Test [7] is described as follows: ATG_GATA_CIS: Attagene CIS-FACTORIAL HepG2 Assay for human GATA Binding Protein (AID 2282944). Conditions: HepG2 GATA cis-element reporter, Attagene multiplex mRNA; actives raise or lower the signal. Put shortly:
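Transient MRTU transfection, HepG2, 24 h compound exposure. Total RNA → oligo(dT) RT → PCR → 6-FAM primer extension → HpaI cut → CE. Bidirectional fit vs DMSO.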

A short description of test [8]: ATG_GLI_CIS: Attagene CIS-FACTORIAL HepG2 Assay for human Zinc Finger Protein GLI1 (AID 2282945). Conditions: HepG2, Attagene cis-factorial reporter mRNA, GLI element; actives raise or lower the signal. Put shortly: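 Transiently transfected HepG2 cells report endogenous transcription factor activity via cis-element-driven reporter units. After 24 h compound exposure, reporter mRNA was measured by RT-PCR with capillary electrophoresis; bidirectional fitting against DMSO baseline.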

Test [9] in a line: ATG_ERE_CIS: Attagene CIS-FACTORIAL HepG2 Assay for Estrogen Response Element (ERE) (AID 2282940). Conditions: HepG2 ERE cis-reporter, Attagene RNA transcript; actives raise or lower the signal. Put shortly: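 Transient MRTU transfection of human HepG2; cis-element promoters; 24 h dosing; total RNA → RT (oligo dT) → PCR → 6-FAM primer extension → HpaI digest → CE fluorescence. Bidirectional fit, DMSO baseline.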

Test [10] is described as follows: ATG_FoxO_CIS: Attagene CIS-FACTORIAL HepG2 Assay for human Forkhead box O (FoxO) (AID 2282943). The note with it: HepG2 Attagene cis-reporter, FoxO element, mRNA; actives raise or lower the signal. Put shortly:
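Transfected HepG2 reporter cells exposed to test chemical for 24 h; reporter RNA measured by reverse transcription, PCR and fluorescent capillary electrophoresis; curves fitted for increases and decreases against DMSO.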

Calls of active or inactive are those of the source. How the source made its calls: active means hit-call score of the fitted dose curve at least 0.9, where 1 is the maximum; inactive means score below 0.9.

For `CCCCCCCC/C=C\CCCCCCCC(=O)OCC`, the outcome in test [1], in test [2], in [3], in [4], in test [5] and in test [6] was inactive. The result in test [7] and in [8] was inactive.
For `COc1ccc(CCN2CCC(Nc3nc4ccccc4n3Cc3ccc(F)cc3)CC2)cc1`, the outcome in [1], in test [2], in [3], in test [4], in test [5] and in [6] was inactive. For the same compound, the compound was classed as inactive in test [7].
Take `Nc1c(Cl)cc(Cl)cc1[N+](=O)[O-]`: in test [1], the AC50 (as a rule, the midpoint of the concentration-response curve, whichever way the signal moves) is 92 µM (active). For the same compound, the outcome in [2], in test [4], in [9], in [5], in [6] and in test [10] was inactive. Further, in test [7], the outcome was inactive.
As to `C=C(C)C(=O)OCCOCCOCCOCCOC(=O)C(=C)C`, the outcome in test [1], in test [2], in test [3], in [4], in [5] and in [6] was inactive. Besides, the compound was called inactive in [7] and in test [8].
Take `CCCCCCC(CO)CCCC` (stereo unspecified): the outcome in test [1], in [2], in [3], in test [4], in test [5] and in test [6] was inactive. In addition, the compound was called inactive in test [7] and in [8].
Consider `Cc1ccc(OC(=O)c2ccccc2O)cc1`, for which the outcome in test [1], in test [2], in test [3], in [4], in [5] and in test [6] was inactive. For the same compound, the result in test [7] and in test [8] was inactive.
Turning to `CCc1ncc(C)[nH]1`, the result in test [1], in test [2], in test [3], in test [4], in [5] and in test [6] was inactive. Moreover, the call in test [7] and in [8] was inactive.
For `CCc1ccc(O)cc1`, the outcome in [1], in [2], in [3], in [4], in [5] and in test [6] was inactive. Also, the result in test [7] and in test [8] was inactive.
Regarding `CCCCCCOC(=O)C(C)C`, the result in test [1], in test [2], in test [3], in test [4], in test [5] and in [6] was inactive. Further, the call in test [7] and in [8] was inactive.
With `CCCC(C)=O`, the outcome in [1], in test [2], in [3], in [4], in test [5] and in test [6] was inactive. The compound was called inactive in test [7] and in test [8].
Consider `CCCCCCCCN1CCCC1=O`, for which the result in [1], in test [2], in test [3], in [4], in test [5] and in test [6] was inactive. In addition, the result in test [7] and in test [8] was inactive.
Consider `C=CCN(CC=C)CC=C`, for which the result in test [1], in test [2], in test [3], in [4], in [5] and in [6] was inactive. The result in test [10], in [7] and in test [8] was inactive.
Consider `CC1(C)COCN1`, for which the result in [1], in test [2], in [3], in test [4], in test [5] and in test [6] was inactive. Moreover, the compound was classed as inactive in [7] and in [8].
With `CCCCC(CC)(CO)CO`, the result in test [1], in [2], in [3], in test [4], in [5] and in [6] was inactive. For the same compound, the result in test [7] and in test [8] was inactive.
With `OCc1cccc(Oc2ccccc2)c1`, the outcome in test [1], in [2], in test [3], in test [4], in [5] and in test [6] was inactive. The call in test [7] and in test [8] was inactive.
For the compound `CCCCCCCCCCCCS(=O)(=O)Cl`, the result in test [1], in test [2], in test [3], in test [4], in test [5] and in test [6] was inactive. For the same compound, the result in test [7] and in test [8] was inactive.
For `CC(=O)C1(C)CC2=C(CCCC2(C)C)CC1C` (stereo unspecified), the AC50 was 83.2 µM (active) in test [1], 157 µM (active) in test [4], 181 µM (active) in test [6] and 53.8 µM (active) in test [8]. Moreover, the compound was classed as inactive in test [2], in [3], in test [5] and in [7].
